Compound activity from PubChem.
PAFAH1B3 inh: PAFAH1B3 enzyme inhibitors, primary screen, biochemical, fluorescence polarization, human; recombinant PAFAH1B3, FP-rhodamine probe; inhibition, % at 3.39 µM; Platelet-activating factor acetylhydrolase IB subunit alpha1 (Homo sapiens), Q15102; 0.28% of 340,000 active;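 active = inhibition above the screen-wide average of all tested compounds plus 3 SD, cut at about 25% in these data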;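 note: 0% = enzyme with DMSO only and 100% = wells lacking PAFAH1B3 protein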
Target sequence (Q15102 whole entry, looked up): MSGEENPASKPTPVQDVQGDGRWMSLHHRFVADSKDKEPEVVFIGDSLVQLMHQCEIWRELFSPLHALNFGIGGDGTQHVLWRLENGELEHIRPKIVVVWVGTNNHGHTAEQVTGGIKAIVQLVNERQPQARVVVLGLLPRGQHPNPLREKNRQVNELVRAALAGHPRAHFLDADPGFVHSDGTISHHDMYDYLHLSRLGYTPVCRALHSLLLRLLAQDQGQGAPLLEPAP
PAFAH2 FP inh: PAFAH2 enzyme inhibitors, primary screen, biochemical, fluorescence polarization, human. Platelet-activating factor acetylhydrolase 2, cytoplasmic (Homo sapiens), Q99487. recombinant PAFAH2, FP-rhodamine activity probe. inhibition, % at 3.39 µM. 0.99% of 340,000 active. AID 492956, 2010;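 active = inhibition above the mean over all tested compounds plus 3 SD, cut at about 30% in these data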;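 note: inhibitors block probe labeling of enzyme so polarization drops; 0% = enzyme with DMSO and 100% = wells lacking PAFAH2 protein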
Fam108B counter: mouse Fam108B serine hydrolase inhibitors, primary screen, counter-screen for RBBP9 inhibitor project, biochemical, fluorescence polarization; recombinant Fam108B, FP-Rh probe fluorescence polarization; inhibition, % at 9.51 µM; 0.33% of 300,000 active; AID 1947, 2009;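 active = inhibition above the screen mean inhibition plus 3 SD, computed separately per campaign, cut at about 18% in these data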;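 note: inhibitors lower polarization as less probe binds the enzyme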
PME-1 inh: PME-1 inhibitors via competitive probe labeling, primary screen, biochemical, fluorescence polarization, FP-Rh probe, HTS; Protein phosphatase methylesterase 1 (Homo sapiens), Q9Y570; recombinant PME-1; inhibition, % at 5.9 µM; 0.53% of 320,000 active; AID 2130, 2009;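 active = inhibition above the campaign mean of all compounds plus 3 SD, cut at about 26% in these data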;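 note: competitive labeling of PME-1 active site by serine hydrolase directed probe; 0% = PME-1 with DMSO and 100% = wells lacking PME-1 enzyme; inhibitors block probe labeling so polarization falls and inhibition rises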
Target sequence (Q9Y570 whole entry, looked up): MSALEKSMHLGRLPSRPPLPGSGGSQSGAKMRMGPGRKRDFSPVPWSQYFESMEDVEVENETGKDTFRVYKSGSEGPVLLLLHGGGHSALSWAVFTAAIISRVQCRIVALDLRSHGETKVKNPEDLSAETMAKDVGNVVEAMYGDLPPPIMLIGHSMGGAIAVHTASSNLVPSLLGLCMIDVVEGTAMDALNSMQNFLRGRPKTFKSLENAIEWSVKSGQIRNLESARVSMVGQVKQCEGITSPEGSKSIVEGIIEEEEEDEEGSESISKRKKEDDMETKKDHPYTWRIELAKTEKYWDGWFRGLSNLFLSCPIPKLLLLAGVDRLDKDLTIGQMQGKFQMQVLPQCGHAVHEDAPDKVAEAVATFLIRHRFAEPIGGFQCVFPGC
PAFAH1B2 FP inh: PAFAH1B2 enzyme inhibitors, primary screen, biochemical, fluorescence polarization, human; Platelet-activating factor acetylhydrolase IB subunit alpha2 (Homo sapiens), P68402; recombinant PAFAH1B2, FP-rhodamine activity probe; inhibition, % at 3.39 µM; 1.2% of 340,000 active;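 active = inhibition above the mean of all tested compounds plus 3 SD, cut at about 24% in these data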;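 note: 0% = enzyme with DMSO and 100% = wells lacking PAFAH1B2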
pPAFAH inh: pPAFAH enzyme inhibitors, primary screen, biochemical, fluorescence polarization, human; Platelet-activating factor acetylhydrolase (Homo sapiens), Q13093; recombinant pPAFAH, FP-rhodamine probe fluorescence polarization; inhibition, % at 3.39 µM; 1.5% of 330,000 active;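 active = inhibition above the mean inhibition across the screen plus 3 SD, cut at about 25% in these data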;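 note: inhibitors block binding of the rhodamine activity-based probe so polarization drops; 0% = enzyme with DMSO and 100% = wells lacking pPAFAH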
Active calls of the source: *; . = no result given. Only some compounds are listed: those with a hit (about 2.9% of all), similar ones and a draw of the others.

SMILES	PAFAH1B3 inh	PAFAH2 FP inh	Fam108B counter	PME-1 inh	PAFAH1B2 FP inh	pPAFAH inh
Cc1cc(C)cc(SCc2noc(C(=O)NCCN(C)C)c2C(=O)NCCN(C)C)c1	2	-3	-6	-6	-4	-5
Cc1ccc(-c2csc(Cc3nc(-c4ccc5c(c4)CCC(=O)N5)cs3)n2)cc1	11	10	0	-14	3	26*
Cc1ccc(OCCC(=O)OCC(=O)NC2CCCC(C)C2C)cc1 (stereo not given)	5	-3	.	.	34*	22
Cc1coc2c(C)c3oc(=O)c(CCC(=O)NCCC(=O)O)c(C)c3cc12	12	10	-2	-2	4	4
Cc1cccc(C(=O)Nc2sc(-c3ccccc3)cc2C(=O)O)c1	9	23	8	25	33*	34*
Cc1ccc(CSCCC(=O)NCCc2ccc(Cl)cc2)cc1	1	-2	-3	0	15	6
COCCn1c(-c2ccc(-c3ccc([N+](=O)[O-])cc3Br)o2)nc2c1c(=O)[nH]c(=O)n2CC(C)C	6	8	9	14	1	29*
Cc1ccc(S(=O)(=O)NCC(c2ccc3c(c2)OCO3)N2CCN(c3ccccc3)CC2)cc1 (stereo not given)	1	3	-2	0	1	0
Cc1cc(Nc2cccc(O)c2)c2ccccc2n1	.	.	-2	2	.	1
NC(=O)Nc1ccc(Oc2c(F)c(F)c(F)c(F)c2F)cc1	8	4	5	-6	2	29*
Cc1ccc(CNC(=O)CCSCc2cccc(F)c2)cc1	8	0	1	3	25*	17
CN1CCC(N(C)C(=O)c2cc(-c3ccccc3Cl)nc3ccccc23)CC1	0	2	.	3	-1	4
CCC(Cc1ccccc1)NS(=O)(=O)c1c(C)nc2scc(C)n2c1=O (stereo not given)	8	-4	0	5	9	2
Cc1ccc(NC(=O)CCNC(=O)c2ccc(Br)cc2)cc1S(=O)(=O)N1CCCCCC1	2	3	-3	-5	3	15
C[C@H](CO)N1C[C@H](C)[C@@H](CN(C)S(=O)(=O)c2ccccc2)Oc2c(NC(=O)Nc3ccc(C(F)(F)F)cc3)cccc2C1=O	-11	-29	.	.	26*	12
Cc1ccc(C2=NC(=O)/C(=C/c3cc(O)c(O)c(Br)c3)S2)cc1	48*	78*	.	.	37*	.
CC(C)CC(C(=O)O)N1C(=O)C2C3CC(C2C1=O)C1C(c2ccccc2)c2sc(=O)[nH]c2SC31 (stereo not given)	-2	-1	-8	4	40*	6
CCOc1ccc(N=Nc2c(=O)[nH]n3c(=O)cc(C)[nH]c23)cc1	1	8	-2	5	2	10
CCc1nc2ccc(C(=O)N3CCN(c4ccccc4F)CC3)cc2nc1CC	0	-1	-3	-4	0	5
COc1ccc(NS(=O)(=O)c2cccc(C(=O)NCC(c3ccco3)N3CCCCC3)c2)cc1 (stereo not given)	4	4	-6	-5	1	31*
Cc1ccc(/C=C2\SC(=S)N(NS(=O)(=O)c3ccc(C)cc3)C2=O)cc1	9	9	-1	-2	5	1
O=C(NCC(c1ccco1)N1CCCCC1)c1ccc(NS(=O)(=O)c2ccc(F)cc2)cc1 (stereo not given)	-4	-4	-2	-3	5	0
CCc1ccc(/C=C2\SC(=S)N(CCCC(=O)Nc3ccccc3C(=O)O)C2=O)cc1	-2	31*	-2	-3	55*	-4
CCCCC(=O)c1ccc(O)cc1	6	-1	4	-1	3	19
CC(=O)N(\C=C/C=C/C=C1\Sc2ccccc2C1=O)c1ccccc1	-78	-93	-7	-15	-43	30*
SMILES	PAFAH1B3 inh	PAFAH2 FP inh	Fam108B counter	PME-1 inh	PAFAH1B2 FP inh	pPAFAH inh
COc1ccc(CCN2CC(C(=O)OCC(=O)Nc3c(C)nn(-c4ccccc4)c3C)CC2=O)cc1OC (stereo not given)	5	-1	4	-5	-3	3
COc1cc(CNC(=O)CCCC/C=C/C(C)C)ccc1O	5	-2	-5	-6	3	25*
O=C1C=CC(=O)c2c(O)c(CO)c(CO)c(O)c21	50*	68*	.	.	25*	.
O=c1[nH]c(S)c(/C=C2\C=Nc3ccccc32)s1	.	.	18	5	.	25*
O=c1[nH]c2cc(Cl)c(Br)cc2o1	7	5	.	.	6	.
CCC(=O)NC(c1ccc(C)cc1)c1cc([N+](=O)[O-])c2cccnc2c1O (stereo not given)	7	9	2	9	2	32*
COc1ccc(C(=O)O)cc1S(=O)(=O)Nc1ccc(Oc2ccccc2)cc1	6	0	.	-6	8	27*
Cc1nc(-c2ccc(F)cc2)c(CC(=O)N(C)CC(=O)Nc2ccc(Cl)c(C(F)(F)F)c2)s1	-12	-8	.	.	10	.
Cc1cc(C)c(S(=O)(=O)Nc2ccccc2C(=O)N2CCOCC2)c(C)c1	11	3	-3	-2	5	-4
CC1CCN(C(=O)CSC2=NS(=O)(=O)c3cc(F)ccc3N2)CC1	-2	2	14	0	6	-2
O=C(CSc1nnnn1-c1ccc(F)cc1)c1ccc(O)c(O)c1	4	19	6	6	9	31*
O=C(O)c1[nH]c2ccccc2c1NS(=O)(=O)c1ccc(F)cc1	-1	3	1	-5	24*	3
CC(C)(C)[C@@H]1COC(=O)[C@H](Cc2ccc(F)cc2)C/C=C\C[C@@H](CC(=O)NCCO)C(=O)N1	4	0	.	.	32*	2
COc1cc(C(C)=O)ccc1COc1ccc(C(=O)OCC(N)=O)cc1OC	-1	2	-2	-3	0	-2
CCCn1c(N)c(C(=O)CSc2nnc(C3CC3)n2C2CC2)c(=O)[nH]c1=O	5	10	.	.	-1	-6
CC(=O)N1CCN(C(=O)c2ccc(NS(=O)(=O)c3ccc(Cl)c(Cl)c3)cc2)CC1	11	4	.	.	4	.
COCCCNc1ncnc2ccc(C)cc12	1	4	4	1	3	25*
COc1ccccc1CCNC(=O)CCn1c(=O)c2cccn2c2ccc(F)cc21	8	-8	0	2	3	3
C[C@@H]1CN([C@@H](C)CO)C(=O)c2cc(NS(=O)(=O)c3cccs3)ccc2O[C@H]1CN(C)Cc1ccc(C(F)(F)F)cc1	9	4	.	.	5	27*
